# Measured values from PubChem BioAssay AID686970 (National Center for Advancing Translational Sciences (NCATS), 2013).
# In all, about 360,000 compounds went through this assay and about 6,000 (1.7%) were called active. Inconclusive results (about 8%) are left out. The sample holds actives, similar compounds and a random draw of the others, so the mix is not that of the screen. A number with no mark means an inactive call. The call rests on the fitted dose curve; in most records, active means well fitted cell-killing curve with a large enough effect; inconclusive means small, poorly fitted or top-dose-only effect, or effect the other way; inactive means flat fitted curve, though single readings scatter.
# Experiment: qHTS for induction of synthetic lethality in tumor cells producing 2HG: qHTS for the HT-1080-NT fibrosarcoma cell line;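 further: NT is the 2HG producing partner of a matched IDH1 knockdown line; nearly all actives have a fitted effect of over 55% in size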;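 on activity, negative = less viability: 0% = DMSO-treated cells and -100% = media-only wells without cells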
# Settings: HT-1080-NT fibrosarcoma viability, CellTiter-Glo ATP luminescence, 48 h; series mostly up to 46.1 µM; activity, negative = less viability: at the top concentration
# How it was run: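 Fibrosarcoma NT cells, 750 per well in 5% FBS RPMI, were exposed to compound for 48 hours. Viability: CellTiter-Glo luminescence.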
# Potency means the concentration at half of the fitted maximal effect.
Compound,"activity, negative = less viability [%]",Potency
COC(=O)Cn1c2ccc(C)cc2c2nc(C)sc21,11,
CN1CCN(CCCCOc2cccc3ccccc23)CC1,-3.37,
CNc1cc(-c2c(OC)cccc2OC)ncn1,6.96,
CC(=O)NC(c1ccccc1)c1nc(-c2ccccc2C)cs1 (centres undefined),13.7,
CC(O)(c1cccc(F)c1)c1nc(-c2ccc3c(c2)OCO3)cs1 (centres undefined),-19.6,
CCOC(=O)C1=C(c2ccc(OC)cc2)C(=O)c2ccccc2C1=O,,5.8 µM (active)
CCc1nc2c(OCc3ccc(F)c(F)c3)cccn2c1N(C)C(=O)c1ccco1,1.64,
CC1(C)CC(=O)C=C(c2ccc(COC(=O)c3cc(F)cc(F)c3)cc2)C1=O,-18.3,
CN(C)S(=O)(=O)Oc1ccccc1C(=O)Nc1ccccc1Cl,0.81,
CCn1cc(CN2CCC(C(=O)Nc3cccc(-c4cccc(Cl)c4)c3)CC2)cn1,,14.6 µM (active)
CCNC(=O)C1(C)CCCN(C(=O)c2c(C)noc2C)C1 (centres undefined),17.7,
CN(NC(=O)c1ccccc1F)c1nc(C(F)(F)F)nc2ccccc12,,0.291 µM (active)
COc1ccc(C=C2CCC3C(CCCC34OCCO4)C2=O)cc1 (centres undefined),-2.47,
CCOC(=O)c1cc(-c2sc(NC(=O)c3ccccc3)nc2C)n(-c2ccc(Br)cc2)n1,-3.27,
Cc1cccc(C(=O)C(O)(c2ccccc2)C2CCCCC2=O)c1 (centres undefined),-18.7,
O=C(NCc1cccnc1)c1cc(C2CCCN(C(=O)C3CCCCC3)C2)on1 (centres undefined),16.2,
COc1ccc2sc(-c3ccc(S(C)(=O)=O)cc3)c(-c3ccc(C(N)=O)cc3)c2c1,-27.8,
COc1ccc2c(c1OC)C(=O)OC2Nc1nc(-c2ccccc2)cs1 (centres undefined),,18.4 µM (active)
O=C(Nc1ccc(Cl)cc1)c1csc([C@@H]2O[C@H](CO)[C@H](O)[C@H](O)[C@H]2O)n1,5.67,
Cc1cc(NC(=O)CSc2nnc(-c3ccco3)n2N)no1,2.26,
Cc1ccc(Oc2ccc3c(c2)C(=O)N(c2cccc4cccnc24)C3=O)cc1,0.506,
CCc1noc(C)c1C(=O)OCC(=O)c1ccc(NC(=O)CC(C)C)cc1,1.43,
CC(C)(C)OC(=O)N1CCN(C(=O)c2[nH]c(C(F)(F)F)nc2-c2ccccc2)CC1,9.95,
Brc1ccc2nc(N3CCCC3)sc2c1,-19,

Compound,"activity, negative = less viability [%]",Potency
Cc1cc(C)cc(NS(=O)(=O)Cc2ccccc2)c1,-3.43,
COc1ccc(CNC(=O)[C@H](Cc2c[nH]c3ccccc23)NC(C)=O)cc1OC,12.4,
COc1ccc(S(=O)(=O)/N=C2\C=C(NS(=O)(=O)c3ccccc3)C(=O)c3ccccc32)cc1,,18.4 µM (active)
CCCCC(=O)NC(c1ccc(OC)c(OC)c1)c1ccc2cccnc2c1O (centres undefined),,14.6 µM (active)
CC1C(=O)N(Cc2cn(CC3CCCCC3)nn2)CCS(=O)(=O)N1Cc1ccc(-c2cccc(N(C)C)c2)cc1 (centres undefined),-17.4,
CCC(c1nc2ccccc2[nH]1)n1c(=O)c(-c2cccs2)nc2ccccc21 (centres undefined),-22.6,
CCOC(=O)N1CCN(C(=O)c2ccccc2N(Cc2ccccc2)S(=O)(=O)c2ccc(OC)cc2)CC1,,3.26 µM (active)
COc1ccc2[nH]c(C(=O)N/N=C/c3cc(OC)c(OC)c(OC)c3)cc2c1,-5.09,
CCCCCCNC(=O)O[C@]12C[C@@H](C(=O)OC)[C@@H](C(=O)OC)C[C@@]1(O)CN(S(=O)(=O)c1ccc(C)cc1)C2,-0.467,
CCc1ccccc1NC(=O)CN1CCN(C(=O)c2cc(C3CC3)nn2-c2ccccc2)CC1,4.23,
CC1=C/C(=N\OS(=O)(=O)c2ccccc2)C=CC1=O,,20 µM (active)
Cc1ccc(NC(=S)NCCc2ccc(Cl)cc2)c(C)c1,-19,
CN1OC[C@@H]2CN[C@H](c3ccc(-c4ccccc4)cc3)C[C@@H]21,-11.5,
COc1ccc(Nc2cc(Sc3ccc(OC)cc3)ncn2)cc1,-15.5,
Oc1ccc(-c2onc3ccc(Cl)cc23)cc1,-7.15,
CCOc1ccc(C2C(C(=O)NC)=C(C)Nc3nc4ccccc4n32)cc1OC (centres undefined),21.5,
CC1(C)OC(=O)C2=C(C[C@@H](C3CCCC3)O[C@@H]2c2ccc(Cl)cc2)O1,-0.447,
O=C(OC1CC2CC1[C@H]1CCCCN1C2=O)N1CCOCC1 (some centres undefined),16,
CCOc1ccccc1NC(=O)Cn1ncc2ccc([N+](=O)[O-])cc21,-2.56,
Cc1ccc(Cc2c(-c3ccc(Cl)cc3)nc3c4ccccc4ccn23)cc1,-19,
O=C(Nc1ccccc1)c1nnsc1S(=O)(=O)c1ccc(Cl)cc1,,20.6 µM (active)
COc1cccc(NC(=O)C2(C)CCN2Cc2ccccc2Cl)c1 (centres undefined),-22.6,
COc1cccc(-c2cc3nc(NCc4ccccc4OC)n(C)c(=O)c3s2)c1,2.39,
O=[N+]([O-])c1c(NCCO)cc(Sc2nc3ccccc3s2)c2nonc12,,5.62 µM (active)

Compound,"activity, negative = less viability [%]",Potency
COc1ccc2c(CC(=O)N3CCc4cc(OC)c(OC)cc4C3)coc2c1,2.88,
CCc1ccc(OCC2c3cc(OC)c(OC)cc3CCN2C(C)=O)cc1 (centres undefined),,16.4 µM (active)
COc1ccc(C(=O)Nc2cccc(S(C)(=O)=O)c2)cc1,5.39,
Cc1ccc(C(=O)N2CCCc3ccccc32)c(Cl)c1,-0.902,
CC1(C(=O)NS(=O)(=O)c2ccccc2)CCN1C(=O)Cc1ccc(-c2ccccc2)cc1 (centres undefined),13,
Cc1ccccc1S(=O)(=O)NC(=O)C1(C)CCN1C(=O)Cc1ccc(Cl)cc1Cl (centres undefined),0.417,
Cc1ccccc1NC(=O)CSc1nc2ccc(Nc3nc(N4CCOCC4)nc(N4CCOCC4)n3)cc2s1,-0.829,
COc1ccc(NC(=O)CSc2nnnn2-c2cccc(OC)c2)cc1,8.68,
Cc1cc(C(C)(C)C)cc(C)c1N,6.3,
CCOC(=O)[C@]12CCC=C1N(Cc1ccco1)C(=O)[C@H](CC(=O)N1CCSCC1)C2,-2.08,
COc1ccc(C2CC(c3cccc(OC)c3)=NN2c2ccc(S(N)(=O)=O)cc2)cc1 (centres undefined),,18.4 µM (active)
C[C@H](O)[C@@H]1C(=O)N2CCc3c([nH]c4ccccc34)[C@@H]2C[C@@H]1N(C)C(=O)Nc1ccc(F)cc1,-4.19,
O=C(COC(=O)/C=C/c1ccc(Cl)cc1)NC1CCS(=O)(=O)C1 (centres undefined),-11.7,
Cc1nnc(SC(C)C(=O)c2c[nH]c3ccccc23)n1C1CC1 (centres undefined),-1.34,
CCOc1ccc2[nH]c(=S)sc2c1,11.6,
CCCCN1C(=O)C(CC(=O)NCc2cccs2)CC(C(=O)N2CCCCCC2)=C1C (centres undefined),-1.24,
Cc1noc(C)c1-c1ccc(C(=O)NCc2ccncc2)c2occc12,-13.6,
COc1cccc(C(=O)Nc2ccc(N3CCCC3)cc2)c1,,20.6 µM (active)
CCOC(=O)[C@H]1Nc2ccc(Cl)cc2[C@@H]2[C@H]1C1CC(c3ccccc31)N2C(=O)OCc1ccccc1 (some centres undefined),-2.55,
Fc1cccc(Cc2c(-c3cccc(Cl)c3)nc3ccc(Br)cn23)c1,-23.5,
COC(=O)c1ccc2nc(-c3cccc(Br)c3)c(Cc3ccccc3C(F)(F)F)n2c1,18.3,
CC(=O)NN=C(C)c1ccc(NC(=O)C2CC2)cc1,-2.35,
Cc1cc(N)n2nc(-c3ccc(C(C)(C)C)cc3)cc2n1,,16.4 µM (active)
O=C(NCCc1cccc(F)c1)C1CC(O)CN1C(=O)Nc1ccccc1 (centres undefined),5.15,

Compound,"activity, negative = less viability [%]",Potency
COc1ccc(Sc2ccc(NC(=O)c3cccc(Cl)c3)cc2C#N)cc1,-13.9,
COc1ccc(CN2C(=O)C(CC(=O)NCc3cccc4ccccc34)CC(C(=O)N3CCOCC3)=C2C)cc1 (centres undefined),-1.78,
O=c1c([N+](=O)[O-])cccn1Cc1ccc(F)cc1Cl,,14.6 µM (active)
Cc1ccc([C@H]2C[C@H](O)[C@@H](n3cc(COC(=O)c4ccccc4)nn3)CN2C(=O)C2CCCCC2)cc1,-17.4,
N=c1n(Cc2ccc(Cl)cc2)c2ccccc2n1CC(O)c1ccco1 (centres undefined),,23.1 µM (active)
CCN(CC)CCNc1ccc(Cl)cc1[N+](=O)[O-],-3.02,
O=C1[C@H]2[C@@H](c3ccc(C(F)(F)F)cc3)N[C@]3(CCCN(Cc4ccc(Cl)cc4)C3=O)[C@H]2C(=O)N1Cc1ccccc1,-17.1,
Cc1cc(C)n(CC(O)CN(c2ccccc2)S(=O)(=O)c2ccc3ccccc3c2)n1 (centres undefined),-4.25,
COc1ccc(-c2ccc(CN3C(C(C)C)C(=O)N(Cc4cn(CC5CCCCC5)nn4)CCS3(=O)=O)cc2)cn1 (centres undefined),0.744,
COc1cccc(-n2cc3c(c2-c2ccccc2)c(=O)n(C)c(=O)n3C)c1,-10.2,
CCOc1ccc(Cn2nnc(C(=O)Nc3ccc(OC)cc3OC)c2N)cc1,-2.78,
N#Cc1ccc(-c2ccc3nccn3c2)cc1,11.3,
CCN1CCN(CCNC(=O)c2ccc3c(c2)NC(=O)/C(=C\c2cccc(Cl)c2)S3)CC1,-6.54,
N#Cc1ccc(C(=O)Nc2nc(-c3cccs3)c(C(=O)C(F)(F)F)s2)cc1,,2.91 µM (active)
COCCCNC(=O)c1ccc(-c2c(C)noc2C)c2ccoc12,4.24,
COC(=O)CCCCC1=CCC2C(=O)C=C(O)C2C1 (centres undefined),6.86,
CCN(Cc1ccncc1)C(=S)Nc1ccccc1C,13.2,
COc1ccc(-c2ccc(Nc3ccc(S(=O)(=O)N4CCCC4)cc3)nn2)cc1OC,,11.2 µM (active)
COc1ccc(CCNC(=O)/C(C#N)=C2\N=C(NC(=O)c3cccs3)c3ccccc32)cc1,2.15,
CCCC(=O)N1CCC1(C)C(=O)NCc1ccc(C(C)C)cc1 (centres undefined),3.57,
CCOC(=O)c1ccccc1OC(=O)Oc1ccccc1C(=O)OCC,-20.1,
CCOCCCn1c(NN)nc2ccccc2c1=O,1.83,
